Pf apPOL block: Pf-apPOL DNA polymerase inhibition; inhibition, % at 10 µM; AID 1794808; 210,000 compounds, 0.25% hits; Recombinant Pf-apPOL, molecular beacon fluorescence, 1.5 h
mHTT CaM bind: inhibitors of human mutant huntingtin-calmodulin interaction | 190,000 compounds, 3.6% hits | AlphaScreen His-mHTT/GST-CaM binding, luminescence | P42858 | inhibition, % at 15 µM
Of the large screens only hits and unclear results are named; the others gave an inactive call; ! = not active in a repeat. The sample as a whole holds a higher share of hits than the screen did. Cut-off read from the data, not from the text of the source: active = inhibition above about 50%; inactive = the rest.

O=C(NCCc1c[nH]c2ccccc12)Nc1ccc(Cl)cc1	none (no result: mHTT CaM bind)
CC1(c2ccccc2)CC(C)(C)N2C(=O)C(=O)c3cccc1c32 (stereo unspecified)	mHTT CaM bind 80
CCOc1ccc(CNC(=O)CC2CCN(C(=O)c3ccccc3Cl)CC2)cc1OC	none
O=C(c1cnc2ccccc2n1)N1CCN(Cc2ccsc2)CC1	none
COc1ccccc1Nc1cc(C(F)(F)F)nc2c(OC)ccc(OC)c12	mHTT CaM bind 69.0
O=C(c1ccc2c(c1)Sc1ncccc1C(=O)N2C1CC1)N1CCOCC1	none
COCCN=C1Nc2ccccc2CNC12CCN(C(=O)COc1ccc(F)c(F)c1)C2 (stereo unspecified)	none
O=C1C2C3C=CC(CC3)C2C(=O)N1c1cc(Cl)ccc1Cl (stereo unspecified)	none
CCOC(=O)CCC(=O)Nc1nnc(-c2csc(C)n2)o1	mHTT CaM bind 61.4
COc1cc(C)c(S(=O)(=O)Nc2ccccn2)cc1C	none
CC1=CC(=O)C=CC1=NC(=NS(=O)(=O)c1ccc(C)cc1)c1ccccc1	mHTT CaM bind 58.0
O=C(CSc1nc2ccccc2[nH]1)Nc1ccccc1[N+](=O)[O-]	none
Cc1ccc(/C=C2\C(=O)Nc3ccc(Br)cc32)o1	mHTT CaM bind 75
C=C1CCN([C@@H](CC(C)C)C(=O)NCc2ccc(Cl)c(Cl)c2)S(=O)(=O)c2ccccc21	mHTT CaM bind 99
COc1ccc(C=C2Oc3c(ccc(O)c3CN(C)C)C2=O)c(OC)c1	none
OC(C#CC1CC1)c1ccco1 (stereo unspecified)	mHTT CaM bind 100.2
Cc1ccc(NC(=O)c2cc(S(=O)(=O)NC3CCCC3)ccc2F)cc1Cl	none
CC(=O)N1CC(C(=O)NCCc2ccccn2)CCC1c1ccc(F)c(C)c1 (stereo unspecified)	none
CCOc1ccc(S(=O)(=O)N(CC(=O)Nc2ccc(C(C)C)cc2)c2ccccc2)cc1	none
O=C(NCCCCc1ccccc1)c1ccc([N+](=O)[O-])cc1Cl	none
Cc1cccc(Cc2c(C)nc3c(C(=O)N(C)Cc4ccccc4)c[nH]n3c2=O)c1	none
CC(C)n1c(C(O)c2ccc(OCc3ccccc3)cc2)nc2ccccc21 (stereo unspecified)	mHTT CaM bind 81
Cc1ccc(C)c(NC(=O)Cn2c(C(C)C)nc3c(c2=O)CN(Cc2ccccc2)CC3)c1	none
COc1cc(OC)c(NC(=O)c2cccc(I)c2)cc1Cl	none
CCc1ccc(S(=O)(=O)N=C2C=C(Nc3ccccc3)C(=O)c3ccccc32)cc1	mHTT CaM bind 93
O=C(c1cc(-c2ccc(F)cc2)no1)N1CCCC1c1ccc(F)cc1 (stereo unspecified)	none
COC(=O)COc1cccc(C=C2Oc3cc(OC)ccc3C2=O)c1	none
CC1(C)C(C=C(Cl)Cl)C1C(=O)Nc1cccc([N+](=O)[O-])c1 (stereo unspecified)	mHTT CaM bind 72!
O=[N+]([O-])c1cccc(NC2OCC(O)C(O)C2O)c1 (stereo unspecified)	none
C=CC(COCc1ccccc1)N(Cc1ccc(OC)cc1)S(=O)(=O)c1ccccc1Br (stereo unspecified)	none
Cc1ccc2c(c1)NC1(CCN(C(=O)c3ccccc3Br)CC1)c1cccn1-2	mHTT CaM bind 89
CC(C)NC(=O)c1csc(COc2cccc(F)c2)n1	none
CCN(CC)c1cc(C)c2cc(NC(=O)/C=C/c3ccc4c(c3)OCO4)ccc2n1	none
CC(=O)NCCc1csc(C2CCN(C(=O)c3c(F)cccc3F)CC2)n1	none
Cc1cc(C)nc(NS(=O)(=O)c2ccc(NC(=O)Nc3ccccc3C(F)(F)F)cc2)n1	none (no result: mHTT CaM bind)
O=C(Nc1c(F)cccc1F)N1CCc2nc(-c3ccccc3)ncc2C1	none
Cc1nc(CSc2ccc3nnc(-c4ccccn4)n3n2)cs1	mHTT CaM bind 76
CCSc1nnc(NC(=O)c2cnccn2)s1	none
Cc1ccc(C(=O)N2CCC(n3c(-c4ccco4)nc4cccnc43)C2)cc1F (stereo unspecified)	mHTT CaM bind 72.0
O=[N+]([O-])c1ccc(C2Nc3c(cccc3[N+](=O)[O-])C3C=CCC32)cc1 (stereo unspecified)	none
NC(=O)C(=O)Nc1nc(-c2ccccc2)cs1	none
O=C1C(=O)N(c2nccs2)C(c2ccc([N+](=O)[O-])cc2)C1=C(O)c1ccc(Cl)cc1 (stereo unspecified)	none
CCN(CC)c1ccc(N)c(C)c1	mHTT CaM bind 58
COc1ccc(C2NN=C(c3ccccc3)S2)c2ccccc12 (stereo unspecified)	none (no result: Pf apPOL block)
CC(C)NC(=O)c1ccccc1OCC1CCN(C(=O)Cc2cccc(F)c2)CC1	none
O=C(c1ccco1)N1CCN(CC(=O)N2CCCc3c2c(=O)oc2ccc(O)cc32)CC1	none
COc1ccc(NC(=O)N2CCn3cccc3C2Cc2ccccc2)c(OC)c1 (stereo unspecified)	mHTT CaM bind 54
C=CCN(c1ccccc1)S(=O)(=O)c1ccc2[nH]cc(C(=O)NCCOC)c(=O)c2c1	mHTT CaM bind 50.0
C=C(C)COc1ccc2c(c1)OC(=Cc1cccc(OC)c1)C2=O	mHTT CaM bind 73
O=C(c1ccc2c(c1)OCO2)n1cccn1	Pf apPOL block 66
Cc1cc(C)c(S(=O)(=O)Nc2ccc3oc(=O)sc3c2)cc1C	none
CCN(C(=O)CN1C(=O)NC2(CCCCC2)C1=O)c1ccccc1	none
CC(C)c1ccc(C2C3CCCC=C3C(C#N)=C(N)C2(C#N)C#N)cc1 (stereo unspecified)	mHTT CaM bind 55
Cc1nc2c(SCC(=O)NCc3ccco3)nnc(-c3ccccc3)c2s1	mHTT CaM bind 53
O=C(NCc1ccc(F)cc1)N1CCC(n2c(-c3ccco3)nc3cccnc32)C1 (stereo unspecified)	none
CCc1ccccc1NC(=O)Cn1c(C(C)C)nc2c(c1=O)CCN(Cc1ccccc1)C2	none
COc1cc(NC(=O)C2CCN(c3nccc4sc(C)cc34)CC2)cc(OC)c1OC	mHTT CaM bind 52
COc1cc(C=C2C(=O)c3ccccc3C2=O)ccc1OCc1ccc(C(=O)O)cc1	none
C=CCn1c(=O)c2c(ncn2CC)n(-c2ccc(C)cc2)c1=O	none
O=C(NCCc1cccnc1)C1CCc2sc(C(=O)N3CCCC3)cc2C1 (stereo unspecified)	none
O=C(CCCc1ccccc1)N1CCC(Nc2cccnc2)C1 (stereo unspecified)	none
CCN(C(=O)CN1C(=O)c2ccccc2C1=O)c1ccccc1	mHTT CaM bind 98
COc1ccc(NC(=O)CN2C(=O)CC(c3ccco3)Sc3ccccc32)c(OC)c1 (stereo unspecified)	mHTT CaM bind 92
CCCn1cc(CNC(=O)C2CCc3sc(C(=O)N4CCCC4)cc3C2)c(C)n1 (stereo unspecified)	none
Cc1ccccc1NC(=O)CN1CCC2(CC1)N=C(c1cccc(Cl)c1)C(=O)N2	none
O=C1OC(c2cccc(F)c2)=N/C1=C\c1ccc(F)cc1	none
CC1=NN(c2ccc(C)c(Cl)c2)C(=O)C1	mHTT CaM bind 91.1
COc1ccc(/C=C(\C#N)c2nc(-c3ccc(OC)c(OC)c3)cs2)cc1O	none
Cc1c(Cl)cccc1N(CC(=O)Nc1ccc(F)c(Cl)c1)S(C)(=O)=O	mHTT CaM bind 99
O=C(c1cccs1)N1CCC(Cc2nnc(-c3ccccc3)o2)CC1	none
O=C1N=C(N2CCOCC2)S/C1=C\c1ccccc1	none
O=C(Cc1csc(NC(=O)C2CCCC2)n1)Nc1nc(-c2cccnc2)cs1	none
COC(CNC1CCCc2c1[nH]c1ccc(C)cc21)OC (stereo unspecified)	none
CCCOc1nccnc1NC1CCN(C(=O)Cc2cccnc2)CC1	none
COc1ccc(C=CC(=O)c2cc(F)ccc2O)c(OC)c1	none
Cc1cc(C(=O)N2CCC(COCc3ccccc3)CC2)no1	none
Cc1cc2c(N3CCCC(C(=O)NCCN4CCCCCC4)C3)nccc2s1 (stereo unspecified)	mHTT CaM bind 100
CC1CCc2sc3ncnc(NCc4cccnc4)c3c2C1 (stereo unspecified)	none
COc1ccc(OC)c(/C=C2/N=C(c3ccccc3Cl)OC2=O)c1	none
Cn1nc(C(=O)NCc2ccc(F)cc2)c2c1CCN(C(=O)c1cccs1)C2	none
O=C(Nc1ccc(Cl)cc1)c1cc(S(=O)(=O)NC2CCCCCC2)ccc1F	Pf apPOL block 78.4
C=CCSc1nnc(-c2ccc(NC(=O)c3ccccc3Cl)cc2)n1C	none
